# Assay outcomes deposited in PubChem BioAssay by National Center for Advancing Translational Sciences (NCATS).
# SNCA expr inh: Primary qHTS assay for inhibitors of alpha-synuclein gene (SNCA) expression; HEK-293 SNCA-luciferase knock-in, luminescence, 24 h; Potency, µM (series often up to 57.2 µM), without a hit: at the top dose activity change, negative = inhibition, usual class: inhibitors; 140,000 tested, 0.17% active; AID 1671194, 2021;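 further: plate controls were DMSO cells for no effect and cell-free wells for full effect; nearly all actives have a fitted effect of over 45% in size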
# HEK293 viab: GF-AFC viability counterscreen for inhibitors of alpha-synuclein gene (SNCA) expression; HEK-293-SNCA-luc viability, GF-AFC fluorescence, 24 h; Potency, µM (top dose mostly 57.1 µM), for inactives: at the highest dose activity change, negative = cytotoxicity, usual class: cytotoxic; 150,000 tested, 0.12% active; AID 1671193, 2021;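 further: 0% = DMSO-treated cells and -100% = medium-only wells without cells; nearly all actives have a fitted effect of over 30% in size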
#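 Cytotoxicity counterscreen: after 24 h compound treatment of genome-edited SNCA-luciferase HEK-293 cells, live-cell protease substrate GF-AFC read by fluorescence after 30 min; activity scaled between DMSO (0%) and medium-only (-100%), curves Hill-fitted.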
# NPR1 antag: Natriuretic polypeptide receptor (hNpr1) antagonism - Primary qHTS | 76,000 tested, 1.6% active | AID 1347048, 2019 | Potency, µM (top dose mostly 46.3 µM), without a hit: at the top dose activity change, negative = inhibition, actives largely listed as inhibitors | HEK293 hNpr1 GloSensor cGMP, ANP-stimulated luminescence | Atrial natriuretic peptide receptor 1 (Homo sapiens), P16066; calls by dose curve; further: nearly all actives have a fitted effect of over 60% in size
#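 Compound pre-incubated 30 min at room temperature on GloSensor-loaded HEK293 cells stably carrying hNpr1 and the pGS-40F cGMP biosensor. Stimulation uses hNppA at 0.1 nM final; luminescence is taken at baseline and 20 min post-agonist.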
# HEK293 tox: Cytotoxic Profiling in HEK 293 Cell Line of Diverse Libraries Using Quantitative High-Throughput Screening; 94,000 tested, 6.6% active; Potency, µM (series often up to 115 µM), without a hit: top-dose activity change, negative = cytotoxicity, actives largely listed as inhibitors; HEK 293 viability, ATP luminescence (CellTiter-Glo), 48-72 h; AID 1345083, 2018; further: nearly all actives have a fitted effect of over 60% in size
#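 qHTS cytotoxicity; HEK 293, 250 cells/well; compound pinned; 48 or 72 hr, 37 degree Celsius, 5% CO2, 95% humidity; CellTiter-Glo, 10 min RT; luminescence (ATP).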
# NIH3T3 tox: Cytotoxic Profiling in NIH 3T3 Cell Line of Diverse Libraries Using Quantitative High-Throughput Screening. NIH 3T3 viability, CellTiter-Glo ATP luminescence, 48-72 h. Potency, µM (titrated, usually from 96.7 µM), for inactives: top-dose activity change, negative = cytotoxicity, most hits filed as inhibitors. 94,000 tested, 4.3% active; further: nearly all actives have a fitted effect of over 55% in size
#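 Cells were seeded at 400 per well, treated with pin-transferred compound, and kept 48 or 72 hr at 37 °C before CellTiter-Glo addition and luminescence imaging of cellular ATP.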
# FLuc inh: Firefly luciferase inhibition profiling of diverse chemical library using quantitative high-throughput screening. Luciferin 4-monooxygenase (Photinus pyralis), P08659. Potency, µM (top dose mostly 115 µM), hits mostly inhibitors. AID 1347043, 2019. 76,000 tested, 2.5% active. purified P. pyralis luciferase, luminescence, biochemical; further: nearly all actives have a fitted effect of over 65% in size
# Target sequence (P08659 whole entry, looked up): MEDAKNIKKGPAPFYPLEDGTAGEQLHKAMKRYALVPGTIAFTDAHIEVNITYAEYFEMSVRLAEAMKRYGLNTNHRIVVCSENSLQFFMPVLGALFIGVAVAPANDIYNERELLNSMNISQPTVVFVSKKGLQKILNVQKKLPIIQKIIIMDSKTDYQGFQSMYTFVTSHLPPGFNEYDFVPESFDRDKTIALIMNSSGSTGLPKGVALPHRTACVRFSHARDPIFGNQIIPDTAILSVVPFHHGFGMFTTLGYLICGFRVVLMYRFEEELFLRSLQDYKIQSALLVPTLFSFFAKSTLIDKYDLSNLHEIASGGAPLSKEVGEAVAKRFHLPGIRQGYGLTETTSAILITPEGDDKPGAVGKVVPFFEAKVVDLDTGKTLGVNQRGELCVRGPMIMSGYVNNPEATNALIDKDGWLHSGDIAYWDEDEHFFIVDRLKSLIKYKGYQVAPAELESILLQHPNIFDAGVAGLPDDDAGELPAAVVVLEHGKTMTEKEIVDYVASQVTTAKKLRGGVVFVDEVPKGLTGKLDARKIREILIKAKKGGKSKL
#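 Luminescence read by CCD imager after adding enzyme (10nM final) to wells holding compound, titrated in qHTS. Substrates 10uM each D-luciferin and ATP; buffer 50mM Tris acetate pH 7.5, 10mM Mg acetate, Tween-20, BSA.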
# An asterisk follows results filed as active; i = inactive; ? = inconclusive; · = no result given; [ ] = dose if it differs, or a comment. An excerpt weighted towards active compounds, which were near 7.4% of everything screened. Unless noted, the call rests on the fitted dose curve; in most records, active means well fitted curve in the direction sought with a large enough effect; inconclusive means small, poorly fitted or top-dose-only effect, or another doubt; inactive means no such curve, though single readings can be large; an effect the other way counts as inactive or inconclusive. Unless noted, on the % scale 0 is the no-effect control and ±100 the full control effect; potency means the concentration at half of the fitted maximal effect.
SMILES,SNCA expr inh,HEK293 viab,NPR1 antag,HEK293 tox,NIH3T3 tox,FLuc inh
CCOc1ccccc1C(=O)N1CCN(c2cc(-c3ccc(F)cc3)[nH]n2)CC1,1%,-9%,-11%,?,?,i
COc1cccc(CNC(=O)C2CCN(C(=O)c3ncn4c3COC(c3ccc(F)cc3)C4)CC2)c1 (stereo unspecified),4%,-1%,1%,-10%,-6%,?
O=C(NCCc1ccccn1)C1CN(C2CCCC2)C(=O)N1 (stereo unspecified),-15%[87.6 µM],1%[12.5 µM],·,-1%[172 µM],-16%[138 µM],·
O=C(NCc1ccc(F)cc1)C1CCCCN1Cc1ccc(-c2cccs2)cc1 (stereo unspecified),-13%,1%[12.5 µM],·,?,?,·
CC(C)(O)CCc1cccc(C(=O)NCc2ccccc2Cn2cccn2)c1,?,5%,-11%,-23%,22µM*,i
O=C(Cc1cccc(F)c1)N1CCC(Cc2nncn2CC2CC2)C1 (stereo unspecified),-1%,11%,·,-1%,?,·
N#Cc1ccc(NC2CC(c3cc(N4CCC(O)C4)ncn3)C2)nc1 (stereo unspecified),3%,4%,1%,-9%,16µM*,i
COc1c(C)cnc(Cn2c(-c3ccccc3)nc(C)c(CCO)c2=O)c1C,12%,8%,1%,?,45µM*,i
OC(c1cccc(C(F)(F)F)c1)c1nc(Nc2ccc(F)cc2)n[nH]1 (stereo unspecified),-33%[87.6 µM],0%[87.6 µM],-26%[70.6 µM],79µM*,?,i
O=C(C1CCCN1C(=O)Nc1ccc(Cl)cc1)N1CCC(c2ccccc2)CC1 (stereo unspecified),11%,-14%,·,?,?,·
Cc1cccc(C(=O)N2CCC(c3nc(-c4cccn4C)no3)C2)c1 (stereo unspecified),9%,3%,·,?,?,·
Fc1ccc(-n2cc(CCCCN3CCC4(CC3)OCc3ccccc34)c3ccccc32)cc1,·,19µM*,·,·,·,·
Cc1noc(C)c1-c1cc2cc(CN(C)C)oc2c(NCC(C)C)n1,4%[87.6 µM],-21%[87.6 µM],-13%[70.6 µM],71µM*,50µM*,i
Cc1ccccc1-c1ccc2c(n1)CN(CCOc1ccccc1)C(=O)CO2,-27%[87.6 µM],-3%[87.6 µM],-21%[70.6 µM],?,?,i
CCOC(=O)c1ccc(N2C(=O)c3n[nH]c(-c4cccs4)c3C2c2cccc(OC)c2)cc1 (stereo unspecified),18µM*,-21%,·,·,·,·
CC(=O)NCCC1CCN(C(=O)Nc2ccc(C)c(F)c2)CC1,?,1%,-28%,3%,i,5µM*
COc1cccc(N2C(=O)NC(=NC3CCCC3)C23CCCN(Cc2ccc(N(C)C)cc2)C3)c1 (stereo unspecified),?,-13%,·,?,?,·
O=C(c1nn(CC2CC2)c2c1CNCC2)N1CCC(Cc2ccccc2)CC1,11%,4%,·,?,40µM*,·
O=C(c1ccc(C(F)(F)F)cc1)N1CCN(C(=O)c2nc3cccnc3n(Cc3ccccc3)c2=O)CC1,-3%,5%,·,?,?,·
CC(=O)N1CCCN(Cc2nc(-c3cccc(Oc4ccccc4)c3)oc2C)CC1,?,4%,2%,?,?,i
Cc1cc2nc(CO[C@H]3CN(Cc4ccc(C(=O)O)cc4)C[C@H]3F)[nH]c2cc1C,9%[87.6 µM],2%[87.6 µM],-3%[70.6 µM],-8%[172 µM],-1%[174 µM],22µM*
